# Most compounds without a hit are left out; they make up all but 12% or so of the library.
# Shiga inhibitor – blocks Shiga toxin action in Vero cells; inhibition, % at 38.7 µM; Vero cells, Shiga toxin protein synthesis inhibition reporter; AID 2315; actives 9.2% (n = 290,000); in the data active = inhibition mostly above about 28%, no sharp cut-off; inactive = mostly below about 43%; note: 0% is about no effect
# Marburg entry inh – Marburg virus entry inhibition | Potency, µM (doses to about 37.8 µM), inactives show at the top dose activity change, negative = inhibition, hits mostly inhibitors | Marburg virus pseudotyped entry inhibition, cell reporter | actives 1.8% (n = 300,000); calls by dose curve; tested in HEK293 cells; note: potency is the fitted concentration of half-maximal effect; % is set by controls: 0 for no effect and ±100 for the full control effect
# Lassa entry inh – Lassa virus entry inhibition. Potency, µM (highest dose often 37.9 µM), for the others: top-dose activity change, negative = inhibition, most hits filed as inhibitors. Lassa virus pseudotype entry inhibition, cell reporter. AID 540256. actives 1.2% (n = 300,000); calls by dose curve; tested in HEK293 cells; note: potency is the fitted concentration of half-maximal effect; % is set by controls: 0 for no effect and ±100 for the full control effect; nearly all actives have a fitted effect of over 50% in size
# Cycloheximide cs – counter-screen for Shiga toxin inhibitors: cycloheximide protein synthesis inhibition; actives 12% (n = 300,000); cell reporter, cycloheximide protein synthesis inhibition counterscreen; max response, %; AID 2314; in the data active = max response mostly above about 13%, no sharp cut-off; inactive = mostly below about 14%; note: read at 38.3 µM for the half of the compounds with a filed dose; 0% is about no effect
# Numbers without * were called inactive; ? = inconclusive; nt = no result given; + = active, no number; [ ] = dose if it differs, or a comment.
SMILES,Shiga inhibitor,Marburg entry inh,Lassa entry inh,Cycloheximide cs
CC(C)c1cc(C(=O)Nc2cccc(C(F)(F)F)c2)no1,121*,?,7%,50*
O=C(Nc1ccc(F)cc1)c1nc[nH]c1C(=O)O,-5,nt,nt,-6
Cc1nc(N2CCN(Cc3ccccc3)CC2)nc2c1C(=O)CC(C)C2 (centres undefined),-11,-25%,?,1
CCOC(=O)Nc1ccc(N2CCOCC2)c(S(=O)(=O)Nc2ccc(Cl)cc2)c1,nt,10µM*,?,nt
CCN(CC(=O)Nc1c(F)cccc1F)C(=O)c1cc(C)oc1C,nt,-1%,0%,nt
O=C(OCC(=O)C12CC3CC(CC(C3)C1)C2)c1ccccn1,-10,nt,nt,13
Cc1cc(NC(=O)c2ccc(NC(=O)C3CC3)cc2)no1,61*,?,17%,30*
C/C(CC(=O)Nc1cc(Cl)ccc1C)=N\NC(=O)C(=O)N1CCCC1,18,13%[46.1 µM],5%[46.1 µM],17*
CC(C)(C)n1cnc2cc(NC(=O)c3ccccc3)ccc21,93*,?,?,34*
COc1ccc(C2c3c(n(C)c4ccccc34)C(=O)N2CC(=O)Nc2cccc(F)c2)cc1 (centres undefined),nt,nt,-12%[46.1 µM],nt
c1ccc(OCCOc2ncnc3ccccc23)cc1,93*,1%,?,37*
CCOC(=O)c1c(C)[nH]c(C(=O)N/N=C\c2ccccc2Cl)c1C,21,-27%,?,20*
COc1cc(C(=O)N2CCN(C)C(C)C2)ccc1OC1CCN(C(C)=O)CC1 (centres undefined),33,?,13%[46.1 µM],5
O=C(Nc1csc(Cl)c1)c1ccccc1,nt,?,4%[46.1 µM],nt
c1ccc(OCCn2c(COc3ccccc3)nc3ccccc32)cc1,nt,9%[46.1 µM],0%[46.1 µM],nt
O=C(Nc1ccc(N2CCOCC2)cc1)c1cc2c(s1)CCCCC2,44,?,-22%[46.1 µM],12
Cc1ccc(-n2sc3ccccc3c2=O)cc1S(=O)(=O)N1CCCCC1,15,nt,nt,12*
CCOC(=O)Cc1ccc(NC(=O)c2cccc([N+](=O)[O-])c2)cc1,62*,nt,nt,21*
CCCc1ccc(C(=O)NNc2ccc(F)cc2)cc1,35,15%[46.1 µM],-10%[46.1 µM],17*
O=c1[nH]c2ccccc2cc1-c1nnn(-c2ccc(F)cc2)n1,49*,nt,nt,23*
CC[n+]1ccccc1/C=C/c1ccc(N(C)C)cc1,-10,nt,nt,-1
O=C(CCC1CCCCC1)Nc1nccs1,77*,nt,nt,29*
CCC(C)[C@@H](NC(=O)OC(C)(C)C)c1nnc(S(=O)(=O)Cc2cccc(C)c2)o1 (some centres undefined),77*,?,?,31*
CCC(=O)c1ccc(N2CCC(C)CC2)c(F)c1,36*,-16%[46.1 µM],22%,30*
Oc1ccc(N=Nc2ccc3ccccc3c2)cc1,nt,nt,nt,40*
SMILES,Shiga inhibitor,Marburg entry inh,Lassa entry inh,Cycloheximide cs
O=C(C1CCN(S(=O)(=O)c2ccccc2)CC1)N1CCN(Cc2ccccc2)CC1,-6,22%,-14%,-2
CCOC(=O)C/C(=N\Nc1ncnc2ccccc12)c1ccccc1,87*,?,-10%[46.1 µM],35*
COC(=O)c1ccc(NC(=O)c2cn(-c3ccccc3)nc2-c2ccncc2)cc1,3,13µM*,-15%,2
CC[C@H](C)[C@H](N)C(=O)N[C@@H](CCCNC(=N)N)C(=O)N[C@@H](CCC(N)=O)C(=O)NCC(=O)N1CCC[C@H]1C(=O)N[C@@H](CCCCN)C(=O)N[C@@H](CCC(=O)O)C(=O)N1CCC[C@H]1C(=O)N[C@@H](Cc1ccccc1)C(=O)N[C@@H](CCCNC(=N)N)C(=O)N[C@@H](CC(=O)O)C(=O)N[C@@H](Cc1ccc(O)cc1)C(=O)N[C@H](C(=O)N[C@@H](CC(=O)O)C(=O)N[C@@H](CCCNC(=N)N)C(=O)N[C@@H](Cc1ccccc1)C(=O)N[C@@H](Cc1ccc(O)cc1)C(=O)N[C@@H](CCCCN)C(=O)N[C@H](C(=O)N[C@@H](CC(C)C)C(=O)O)[C@@H](C)O)C(C)C,11,nt,nt,-2
CN(Cc1ccccc1)C(=O)COc1ccc(Br)cc1Cl,38,nt,nt,20*
CCN(CC)CCNC(=O)c1ccc(NC(=O)Nc2cccc3ccccc23)cc1,-9,?,?,-4
CCOC(=O)c1cnc2c(ccc3ccccc32)c1NCCN(C)C,28,nt,nt,10
COc1ccccc1-c1nn(CCC(=O)Nc2cccc(C(C)=O)c2)c2nc(C)cc(C)c12,nt,-15%[46.1 µM],-28%[46.1 µM],nt
O=C(/C(=C/c1cccnc1)n1ccnc1)c1ccc(Cl)cc1Cl,11,nt,nt,-2
CCCCn1cc(S(=O)(=O)c2cccc(C)c2)c(=O)c2cc(F)c(N3CCOCC3)cc21,nt,nt,-20%[46.1 µM],nt
COc1cccc(C(=O)Nc2ccc3[nH]ncc3c2)c1OC,71*,-11%,-6%,32*
COC(=O)Oc1ccc(/C=C/C(=O)OC(C)C)cc1OC(=O)OC,49,?,-7%,30*
COc1cc2ccccc2nn1,9,-7%[46.1 µM],?,-2
O=C(NC(=S)NCc1ccc(-c2nc3ccccc3s2)cc1)c1ccco1,64*,?,-28%,30*
COc1ccc(C2C(C(=O)NCc3ccccn3)CCC(=O)N2c2cc(OC)c(OC)c(OC)c2)cc1 (centres undefined),94*,?,0%[46.1 µM],40*
O=C(CNC(=O)C1COc2ccccc2O1)N/N=C\c1ccc(Cl)cc1 (centres undefined),-1,nt,nt,-1
Cc1cc(C)n(C[C@@H]2CC(=O)N(c3cc(Cl)cc(Cl)c3)C2=O)n1,nt,4%,nt,nt
O=C1NC(=O)N(Cc2ccc(F)cc2)C(=O)/C1=C\C=C\c1ccco1,11,nt,nt,-2
